ASM inhibitor: human S-ASM enzyme inhibition | P17405 | placental ASM, HMU-PC fluorogenic substrate, 60 min | Potency, µM (doses to about 57.5 µM), actives largely listed as inhibitors | hit rate 0.006% among 340,000
Target sequence (P17405 47-631 limits assumed): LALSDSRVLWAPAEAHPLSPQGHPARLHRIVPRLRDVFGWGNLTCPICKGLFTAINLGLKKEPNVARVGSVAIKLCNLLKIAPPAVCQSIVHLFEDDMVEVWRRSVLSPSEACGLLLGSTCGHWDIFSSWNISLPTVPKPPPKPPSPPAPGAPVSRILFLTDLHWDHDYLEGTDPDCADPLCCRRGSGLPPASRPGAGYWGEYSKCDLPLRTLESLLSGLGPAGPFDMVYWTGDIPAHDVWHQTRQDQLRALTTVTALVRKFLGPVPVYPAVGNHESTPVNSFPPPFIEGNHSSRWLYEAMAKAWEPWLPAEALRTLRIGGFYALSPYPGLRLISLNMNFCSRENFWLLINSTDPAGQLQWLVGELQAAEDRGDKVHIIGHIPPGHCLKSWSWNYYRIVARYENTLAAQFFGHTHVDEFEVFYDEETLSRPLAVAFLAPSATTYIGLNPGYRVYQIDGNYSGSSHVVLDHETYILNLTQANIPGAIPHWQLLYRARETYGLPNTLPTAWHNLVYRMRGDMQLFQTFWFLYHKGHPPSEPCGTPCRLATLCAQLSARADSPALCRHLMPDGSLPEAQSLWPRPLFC
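Steps: dispense placental human ASM, pin compound, wait 10 min at room temperature, add HMU-PC0 substrate at 9 uM final, incubate 60 min at 37 °C, add stop solution raising pH to 10, read fluorescence.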
TGFb SMAD3 inh: TGF-b pathway inhibition | HepG2 CAGA-GFP TGF-b/SMAD3 reporter, GFP fluorescence, 18 h; TGF-beta stimulated, 500 pg/mL final | Potency, µM (top dose mostly 46.1 µM), most hits filed as inhibitors | hit rate 1.2% among 410,000 | AID 588855; also: nearly all actives have a fitted effect of over 65% in size
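Using HEPG2 CAGA-GFP reporter cells at 1000 cells/well, we pinned test compounds, stimulated with recombinant TGF-beta (500 pg/mL final) and measured total well GFP after 18 h.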
IL1B secr inh: blocks inflammasome-driven IL-1 beta release. activity change, % at 57.5 µM. hit rate 4.7% among 360,000. THP-1 LPS/ATP IL-1B secretion, AlphaLISA, 16 h; hits give low values; in the data active = activity change below about -50%; inconclusive = mostly about -30% to -49%
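THP-1 cells pretreated 1 hr with compounds (up to 57.5 uM final), then stimulated with LPS (250 ng/mL final) plus ATP (1.25 mM final); secreted IL-1B measured by AlphaLISA after 16 hr, decreased signal indicating inhibition.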
TDP1 cell noCPT: qHTS for Inhibitors of human tyrosyl-DNA phosphodiesterase 1 (TDP1): qHTS in cells in absence of CPT; DT40 Tdp1-/- hTDP1 cells, no CPT, ATP luminescence, 48 h; hit rate 15% among 420,000; Potency, µM (highest dose often 46.2 µM), most hits filed as inhibitors; also: nearly all actives have a fitted effect of over 55% in size
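Camptothecin absent (DMSO only). Human TDP1-complemented DT40 knockout cells, 400 cells/well, 37 °C for minimum 48 hr; ATP measured via CellTiter-Glo, 30 min dark incubation, luminescence.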
TDP1 cell CPT: growth inhibition of DT40 Tdp1-/-;hTDP1 cells with camptothecin (screen for TDP1 inhibitors); chicken DT40 Tdp1-/-;hTDP1 cells + 20 nM CPT, ATP luminescence, 48 h; Potency, µM (doses to about 46.2 µM), most hits filed as inhibitors; hit rate 12% among 420,000; AID 686979; also: nearly all actives have a fitted effect of over 55% in size
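Chicken DT40 Tdp1-/- cells complemented with human TDP1, 400 cells/well, exposed to compounds plus 20 nM camptothecin for at least 48 h at 37 C; viability read as ATP content by CellTiter-Glo luminescence.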
HepG2 viability: HepG2 cytotoxicity, counter-screen for TGF-b inhibitors; AID 588856; HepG2 CAGA-GFP viability, ATP luminescence, 18 h; Potency, µM (top dose mostly 46.1 µM), actives largely listed as cytotoxic; hit rate 0.76% among 410,000
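CellTiter-Glo luminescence gave cytotoxicity after 18 hours at 37 degrees C. The cells were HepG2 CAGA-GFP in 1% FBS DMEM, stimulated with 500 pg/mL TGF-beta after compound addition. %Activity was normalised to no-cell wells (complete cell-killing) and DMSO (no toxicity), and curves were fitted and classified.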
Of the large screens only hits and unclear results are named; the others gave an inactive call; ! = not active in a repeat. An excerpt weighted towards active compounds, which were near 19% of everything screened. Unless noted, calls follow the shape of the dose curve; as a rule, active = well fitted curve in the direction sought with a large enough effect; inconclusive = small, poorly fitted or top-dose-only effect, or another doubt; inactive = no such curve, though single readings can be large; an effect the other way counts as inactive or inconclusive.

Cc1c(Cl)cccc1NC(=O)C1CCN(c2ncnc3c2nc2n3CCCCC2)CC1	TDP1 cell CPT inconclusive (no result: ASM inhibitor, IL1B secr inh)
Cc1cc(=O)oc2cc(OCC(=O)N3CC(C)OC(C)C3)ccc12 (stereo not given)	none
NC(=O)c1cc2ccccc2o/c1=N\NC(=O)c1ccco1	IL1B secr inh inconclusive, TDP1 cell noCPT inconclusive, TDP1 cell CPT inconclusive
CC[C@]12c3[nH]c4cc(-c5ccco5)ccc4c3CCN1C(=O)[C@@H](CC(=O)NCCCN(C)C)C[C@@H]2C(=O)N1CCN(C(=O)C2CC2)CC1	none
COc1ccc(N2CC(C)Cn3c2nc2c3c(=O)n(Cc3ccc(C)cc3)c(=O)n2C)c(OC)c1 (stereo not given)	IL1B secr inh inconclusive, TDP1 cell noCPT 16.4µM, TDP1 cell CPT inconclusive
O=C(O)C1CC=CCC1C(=O)Nc1ccc(Oc2ccc(Cl)cc2)cc1 (stereo not given)	TDP1 cell noCPT inconclusive, TDP1 cell CPT inconclusive
COc1cccc(OC)c1C(=O)NCCc1csc(-c2ccc(Cl)cc2)n1	TGFb SMAD3 inh inconclusive, TDP1 cell noCPT inconclusive, TDP1 cell CPT inconclusive (no result: ASM inhibitor, IL1B secr inh)
COc1cccc(NC(=O)C2CCN(S(=O)(=O)c3ccc4c(c3)CC(C)N4C(C)=O)CC2)c1 (stereo not given)	TDP1 cell noCPT inconclusive, TDP1 cell CPT 15µM
O=C(CN(C(=O)CCC(=O)Nc1ccccn1)C1CCCC1)NCc1ccccc1	none
CCn1c(NC(=S)Nc2ccccc2)nc2ccccc21	TDP1 cell noCPT 4.61µM, TDP1 cell CPT 5.17µM
Cn1cccc1/C=C1\SC(=Nc2ccccc2)NC1=O	TGFb SMAD3 inh inconclusive, TDP1 cell noCPT 2.3µM, TDP1 cell CPT 2.9µM
COc1ccc(NCc2cc3ccc(OC)cc3n(CC(=O)Nc3cccc(OC)c3)c2=O)cc1	none (no result: ASM inhibitor, IL1B secr inh, TDP1 cell noCPT, TDP1 cell CPT)
COC(=O)[C@H](C)NC(=O)NCc1ccc(S(N)(=O)=O)cc1	none
CCOC(=O)c1c(N)nn(C(=O)C(C)C)c1-c1ccccc1	TDP1 cell noCPT 13µM, TDP1 cell CPT inconclusive
CCOC(=O)C1CCCN(S(=O)(=O)c2cc(C(=O)OC)n(C)c2)C1 (stereo not given)	TGFb SMAD3 inh inconclusive, TDP1 cell noCPT 16.4µM, TDP1 cell CPT 16.4µM
CCCCCCc1cc2cc(C(=O)Nc3ccc(OC)cc3)c(=O)oc2cc1O	TDP1 cell noCPT 5.8µM, TDP1 cell CPT 7.31µM
C1=Cc2ccccc2/C1=C\c1cc2c3c(c1)CCCN3CCC2	TDP1 cell noCPT 5.01µM, TDP1 cell CPT 1.12µM (no result: ASM inhibitor, IL1B secr inh)
CC(=O)N(C)c1ccc(C=C2C=Cc3ccccc32)cc1	IL1B secr inh -78, TDP1 cell noCPT 9.2µM, TDP1 cell CPT 9.2µM
COc1cc(OC)c(OC)cc1/C=N/NC(=O)c1cnccn1	none
COc1ccc(-c2cccc(NC(=O)c3ccco3)c2)nn1	TDP1 cell noCPT 26µM, TDP1 cell CPT inconclusive
COc1cc(OC)c(-c2sc(Nc3ccccc3)n[n+]2-c2ccc(F)cc2)cc1OC	TDP1 cell CPT inconclusive
CCOc1ccc(CNC(=O)C2CCCN(S(=O)(=O)c3ccc4c(c3)CCCC(=O)N4)C2)cc1 (stereo not given)	none (no result: ASM inhibitor, IL1B secr inh, TDP1 cell noCPT, TDP1 cell CPT)
COc1ccc(CC(=O)Nc2nnc(C(C)C)s2)cc1OC	none
O=C(CCC(=O)Nc1ccccc1)NNC(=O)c1ccccc1Cl	none
COC(=O)c1c(C)nc2ccccc2c1-c1ccccc1	TDP1 cell noCPT inconclusive
Cc1ccc(NC(=O)CSc2nc(=O)n(CCCN3CCOCC3)c3c2CCCC3)cc1F	IL1B secr inh -85.2
CCOC(=O)c1c(C)nc2c(c1-c1ccccc1)C(=O)c1ccccc1-2	IL1B secr inh -53.7, TDP1 cell noCPT inconclusive, TDP1 cell CPT inconclusive
Cn1c(N2CCN(C(=O)Nc3ccc(F)cc3)CC2)nc2ccccc21	none
Cc1ccc2c(c1)C(c1ccccc1)N(C(=O)CC(C)C)CC(=O)N2 (stereo not given)	none
CCCCCCN(CCCCCC)C(=O)Cc1c(-c2ccc(F)cc2)[nH]c2ccccc12	TDP1 cell noCPT 13µM, TDP1 cell CPT 9.4µM!
O=C(NN=Cc1c(O)ccc2ccccc12)c1ccncc1	TGFb SMAD3 inh inconclusive, TDP1 cell noCPT 3.7µM, TDP1 cell CPT 4.6µM
CC(C)CNc1ncnc2c1ncn2[C@H]1CN(Cc2cccc3ccccc23)C[C@@H](CO)O1	TDP1 cell noCPT inconclusive, TDP1 cell CPT 18.4µM (no result: ASM inhibitor)
O=c1[nH]c(CN2CCCCC2)nc2c1C1(CCCCC1)Cc1ccccc1-2	TDP1 cell noCPT 13µM, TDP1 cell CPT 13µM
COc1ccc(C(=O)NCC(C)NC(=O)c2ccc(OC)c(Br)c2)cc1Br (stereo not given)	TDP1 cell noCPT inconclusive
CCOC(=O)c1c(C)oc2c1c(CN1CCN(C(=O)OCC)CC1)c(O)c1ccccc12	TGFb SMAD3 inh inconclusive, IL1B secr inh inconclusive, TDP1 cell noCPT 21µM, TDP1 cell CPT inconclusive
COCCNC(=O)C1CCCN(C(=O)c2cncc(Br)c2)CC1 (stereo not given)	none (no result: ASM inhibitor)
